PubChem BioAssay (NCATS)
Results filed as inconclusive are left out. The source made the active and inactive calls. The call rests on the fitted dose curve; in most records, active means well fitted inhibition curve with a large enough effect; inconclusive means small, poorly fitted or top-dose-only effect; inactive means flat fitted curve, though single readings scatter.

What was measured:
Assay in all cases: qHTS profiling for inhibitors of Plasmodium falciparum proliferation (AID 504749); further: nearly all actives have a fitted effect of over 60% in size
Settings in all cases: P. falciparum in erythrocytes, SYBR Green DNA, 72 h; series mostly up to 28.7 µM
CP247 = test system: CP247
In short: (§1)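 Infected RBCs, 0.3% parasitemia/2.5% Hct final; cpd 72 h, 37 C, 5% CO2; lysis buffer with saponin/triton/SYBR Green I, o/n RT dark; FI 485/535; norm. to artemisinin (0.29 uM) and DMSO.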

CP250 = test system: CP250
In short: as §1

CP262 = test system: CP262
In short: as §1

CP201 = test system: CP201
In short: as §1

CP211 = test system: CP211
In short: as §1

CP215 = test system: CP215
In short: as §1

CP217 = test system: CP217
In short: as §1

CP237 = test system: CP237
In short: as §1

CP238 = test system: CP238
In short: as §1

CP252 = test system: CP252
In short: as §1

CP256 = test system: CP256
In short: as §1

CP260 = test system: CP260
In short: as §1

CP265 = test system: CP265
In short: as §1

CP266 = test system: CP266
In short: as §1

CP268 = test system: CP268
In short: as §1

CP269 = test system: CP269
In short: as §1

CP286 = test system: CP286
In short: as §1

CP291 = test system: CP291
In short: as §1

CP297 = test system: CP297
In short: as §1

CP203 = test system: CP203
In short: as §1

Measured: Potency
Potency means the concentration at half of the fitted maximal effect.

CS(=O)(=O)c1ccc([C@@H](O)[C@@H](COC(=O)CN)NC(=O)C(Cl)Cl)cc1
inactive: CP247 | CP250 | CP262

CC12CCC(C1)C(C)(C)C2=O (centres undefined)
inactive: CP201 | CP211 | CP215 | CP217 | CP237 | CP238 | CP247 | CP250 | CP252 | CP256 | CP260 | CP262 | CP265 | CP266 | CP268 | CP269 | CP286 | CP291 | CP297

CNC(=O)[C@H](Cc1c[nH]c2ccccc12)NC(=O)[C@@H](CC(=O)NO)CC(C)C
inactive: CP201 | CP252 | CP291

NC(=S)N=Nc1ccc(NN=C(N)N)cc1
active: CP203 12 µM | CP211 7.57 µM | CP215 7.57 µM | CP217 12.6 µM | CP237 10 µM | CP238 11.2 µM | CP247 11.2 µM | CP252 8.91 µM | CP256 1.58 µM | CP260 7.94 µM | CP262 6.01 µM | CP265 12.6 µM | CP268 9.53 µM | CP269 6.75 µM | CP286 4.47 µM | CP291 8.49 µM | CP297 9.53 µM

N[C@@H](Cc1cc(I)c(Oc2ccc(O)c(I)c2)c(I)c1)C(=O)O
inactive: CP201 | CP211 | CP238 | CP256 | CP262 | CP266 | CP268

CC(C)C1=CC2=CC[C@@H]3[C@](C)(CCC[C@@]3(C)C(=O)O)[C@H]2CC1
inactive: CP217 | CP237 | CP238 | CP247 | CP250 | CP252 | CP256 | CP260 | CP262 | CP265 | CP286

CC(=O)c1ccc2c(c1)N(CCCN1CCN(CCO)CC1)c1ccccc1S2
active: CP217 10 µM | CP237 11.2 µM | CP247 11.2 µM | CP252 10 µM | CP256 8.91 µM | CP265 11.2 µM | CP268 12 µM | CP269 10.7 µM | CP286 8.91 µM

COc1ccc(/C=N/NC(=O)c2ccncc2)c(C(=O)O)c1OC
inactive: CP203 | CP211 | CP215 | CP217 | CP237 | CP238 | CP247 | CP250 | CP252 | CP256 | CP260 | CP262 | CP265 | CP266 | CP268 | CP269 | CP286 | CP291 | CP297

CCN(CC)CCC(=O)N1c2ccccc2Sc2ccc(Cl)cc21
active: CP256 11.2 µM | CP260 8.91 µM
inactive: CP201

CCCCC[C@H](O)/C=C/[C@@H]1[C@H]2C/C(=C/CCCC(=O)O)O[C@H]2C[C@H]1O
inactive: CP201 | CP211 | CP215 | CP217 | CP237 | CP238 | CP247 | CP250 | CP252 | CP256 | CP262 | CP265 | CP266 | CP268 | CP269 | CP286 | CP291 | CP297

CCOC(=O)c1c[nH]c2cc(OCC(C)C)c(OCC(C)C)cc2c1=O
active: CP211 0.0536 µM | CP217 0.0708 µM | CP237 0.0794 µM | CP238 0.126 µM | CP247 0.0794 µM | CP250 0.0794 µM | CP252 0.0891 µM | CP256 0.0708 µM | CP260 0.0708 µM | CP265 0.0891 µM | CP268 0.135 µM | CP286 0.0708 µM | CP291 0.0757 µM

CN1CCCC(CN2c3ccccc3Sc3ccccc32)C1 (centres undefined)
active: CP217 10 µM
inactive: CP201 | CP262 | CP265 | CP266 | CP297

COc1ccc(-c2noc(CC(=O)O)c2-c2ccc(OC)cc2)cc1
inactive: CP201 | CP211 | CP215 | CP217 | CP237 | CP238 | CP247 | CP250 | CP252 | CP256 | CP260 | CP262 | CP265 | CP266 | CP268 | CP269 | CP286 | CP291 | CP297

OCc1ccccc1
active: CP250 10 µM | CP256 12.6 µM
inactive: CP201 | CP211 | CP238 | CP252 | CP262 | CP266

CCN(CC)CCOC(=O)c1cccnc1
inactive: CP203 | CP211 | CP215 | CP217 | CP252 | CP256 | CP260 | CP262 | CP265 | CP266 | CP268 | CP269 | CP286 | CP291 | CP297

CSc1nc2cc(Oc3cccc(Cl)c3Cl)c(Cl)cc2[nH]1
active: CP201 10.7 µM | CP211 10.7 µM | CP215 9.53 µM | CP217 3.98 µM | CP237 11.2 µM | CP238 8.91 µM | CP247 3.16 µM | CP250 2.24 µM | CP252 3.16 µM | CP256 1.78 µM | CP260 7.94 µM | CP265 2 µM | CP269 12 µM | CP286 10 µM | CP291 8.49 µM | CP297 12 µM
inactive: CP262

O=C1NCCN1c1ncc([N+](=O)[O-])s1
inactive: CP203 | CP211 | CP215 | CP217 | CP237 | CP238 | CP247 | CP250 | CP252 | CP256 | CP260 | CP262 | CP265 | CP266 | CP268 | CP269 | CP286 | CP291 | CP297

CC(CN(C)C)CN1c2ccccc2Sc2ccc(C(F)(F)F)cc21 (centres undefined)
inactive: CP266
active: CP286 11.2 µM

C/C(=C\C(=O)OCCCCCCCCC(=O)O)C[C@@H]1OC[C@H](C[C@@H]2O[C@H]2[C@@H](C)[C@H](C)O)[C@@H](O)[C@H]1O
active: CP256 0.316 µM | CP269 0.239 µM

C=CC[N+]1([C@H]2C[C@H]3[C@@H]4CC[C@H]5C[C@H](O)[C@@H](N6CCOCC6)C[C@]5(C)[C@H]4CC[C@]3(C)[C@H]2OC(C)=O)CCCC1
active: CP256 11.2 µM

CCOc1cc(-c2nccc3cc(OC)c(OC)cc23)cc(OCC)c1OCC
active: CP286 8.91 µM
inactive: CP238

C#C[C@]1(O)CC[C@@H]2[C@H]3CCC4=CC(=O)CC[C@H]4[C@H]3C(=C)C[C@@]21CC
active: CP201 0.478 µM | CP211 0.478 µM | CP215 0.478 µM | CP266 0.301 µM | CP268 0.426 µM | CP269 0.536 µM | CP291 0.426 µM | CP297 0.536 µM
inactive: CP238 | CP250 | CP252 | CP260 | CP262 | CP265 | CP286

CN1CCc2c(c3ccccc3n2Cc2ccccc2)C1
inactive: CP201 | CP217 | CP238 | CP247 | CP250 | CP252 | CP256 | CP260 | CP265 | CP266 | CP286 | CP291 | CP297
active: CP237 5.01 µM

N#Cc1ccc2c(c1)N(CCCN1CCC(O)CC1)c1ccccc1S2
inactive: CP217 | CP252 | CP262 | CP266 | CP297
active: CP260 11.2 µM

O=C(c1cc2ccccc2o1)N1CCN(Cc2ccccc2)CC1
inactive: CP238 | CP266
active: CP256 10 µM | CP265 8.91 µM

O=C(Nc1ccc(O)cc1)c1ccccc1O
inactive: CP201 | CP211 | CP215 | CP237 | CP238 | CP250 | CP252 | CP260 | CP262 | CP266 | CP268 | CP269 | CP286 | CP291 | CP297

c1ccc2c(c1)Sc1ccccc1N2CCN1CCCC1
active: CP201 13.5 µM | CP211 13.5 µM | CP215 12 µM | CP217 7.08 µM | CP237 5.01 µM | CP238 11.2 µM | CP247 7.08 µM | CP250 11.2 µM | CP252 11.2 µM | CP256 10 µM | CP260 7.94 µM | CP265 11.2 µM | CP268 9.53 µM | CP269 15.1 µM | CP286 10 µM | CP291 13.5 µM | CP297 12 µM
inactive: CP262

CSCCC(N)C(=O)O (centres undefined)
inactive: CP217 | CP237 | CP238 | CP247 | CP250 | CP252 | CP256 | CP260 | CP262 | CP265 | CP266 | CP269 | CP286 | CP297

O=c1n(CC2CO2)c(=O)n(CC2CO2)c(=O)n1CC1CO1 (centres undefined)
inactive: CP201 | CP211 | CP215 | CP217 | CP238 | CP256 | CP266 | CP269

Oc1cccc(O)c1O
inactive: CP217 | CP238 | CP250 | CP252 | CP256 | CP266

COc1ccc2nc(NC(=O)Nc3ccccc3)sc2c1
inactive: CP201 | CP217 | CP237 | CP238 | CP250 | CP252 | CP256 | CP260 | CP262 | CP265 | CP266 | CP268 | CP286 | CP297

CN(C)CCC=C1c2ccccc2C(C)(C)c2ccccc21
inactive: CP238 | CP247

CCCC(CCC)C(=O)OC1C[C@H]2CC[C@@H](C1)[N+]2(C)C (some centres undefined)
active: CP256 12.6 µM | CP265 8.91 µM
inactive: CP266

OCCOCCOCCO
inactive: CP217 | CP237 | CP238 | CP247 | CP250 | CP252 | CP256 | CP260 | CP262 | CP265 | CP286
active: CP215 16.9 µM
